Assay results taken from ChEMBL document CHEMBL1961873, “Compounds: GSK PKIS; Assays: Nanosyn kinase panel” (2012).

Assays:
[1] = biological target: Fibroblast growth factor receptor 4 (Homo sapiens) (UniProt P22455); conditions: at 1 µM;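 further: reported figure is the averaged percent inhibition of FGFR4, from the GSK PKIS kinase screening panel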
[2] = biological target: Tyrosine-protein kinase Fgr (Homo sapiens) (UniProt P09769); conditions: at 0.1 µM
[3] = biological target: Tyrosine-protein kinase Fgr (Homo sapiens) (UniProt P09769); conditions: at 1 µM
[4] = biological target: Vascular endothelial growth factor receptor 1 (Homo sapiens) (UniProt P17948); conditions: at 0.1 µM
[5] = biological target: Vascular endothelial growth factor receptor 1 (Homo sapiens) (UniProt P17948); conditions: at 1 µM
[6] = biological target: Receptor-type tyrosine-protein kinase FLT3 (Homo sapiens) (UniProt P36888); conditions: at 0.1 µM
[7] = biological target: Receptor-type tyrosine-protein kinase FLT3 (Homo sapiens) (UniProt P36888); conditions: at 1 µM
[8] = test system: T1, Receptor-type tyrosine-protein kinase FLT3 (Homo sapiens), P36888 [D835Y]; conditions: at 0.1 µM
T1 sequence (whole entry): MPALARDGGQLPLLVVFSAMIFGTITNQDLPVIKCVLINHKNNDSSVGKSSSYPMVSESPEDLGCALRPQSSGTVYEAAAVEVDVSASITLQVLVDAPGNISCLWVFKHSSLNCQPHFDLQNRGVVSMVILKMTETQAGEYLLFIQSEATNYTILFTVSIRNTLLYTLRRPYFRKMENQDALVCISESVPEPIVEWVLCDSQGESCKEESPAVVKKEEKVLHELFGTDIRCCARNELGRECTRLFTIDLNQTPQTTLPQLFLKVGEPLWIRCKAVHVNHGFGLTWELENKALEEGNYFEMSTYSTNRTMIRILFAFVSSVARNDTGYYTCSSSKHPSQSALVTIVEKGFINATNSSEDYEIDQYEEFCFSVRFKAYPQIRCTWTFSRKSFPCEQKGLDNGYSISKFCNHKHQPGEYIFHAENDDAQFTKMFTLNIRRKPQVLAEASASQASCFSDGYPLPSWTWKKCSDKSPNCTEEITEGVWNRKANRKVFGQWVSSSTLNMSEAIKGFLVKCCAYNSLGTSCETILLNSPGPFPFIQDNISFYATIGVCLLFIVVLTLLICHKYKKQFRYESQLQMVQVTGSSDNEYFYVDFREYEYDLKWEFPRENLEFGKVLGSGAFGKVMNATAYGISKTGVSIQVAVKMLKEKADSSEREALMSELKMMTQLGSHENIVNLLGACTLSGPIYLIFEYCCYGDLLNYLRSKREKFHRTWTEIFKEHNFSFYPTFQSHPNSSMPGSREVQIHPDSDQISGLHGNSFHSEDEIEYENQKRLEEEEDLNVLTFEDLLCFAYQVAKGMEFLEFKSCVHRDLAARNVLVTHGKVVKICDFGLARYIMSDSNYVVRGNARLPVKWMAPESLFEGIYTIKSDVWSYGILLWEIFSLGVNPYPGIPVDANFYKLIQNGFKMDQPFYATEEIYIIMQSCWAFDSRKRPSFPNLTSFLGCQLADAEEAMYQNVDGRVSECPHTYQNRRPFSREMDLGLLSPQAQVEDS

[9] = biological target: Non-receptor tyrosine-protein kinase TYK2 (Homo sapiens) (UniProt P29597); conditions: at 1 µM;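 further: values are mean percent inhibition of TYK2 kinase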
[10] = biological target: T2, Tyrosine-protein kinase receptor TYRO3 (Homo sapiens) (UniProt Q06418); conditions: at 0.1 µM
T2 sequence (whole entry): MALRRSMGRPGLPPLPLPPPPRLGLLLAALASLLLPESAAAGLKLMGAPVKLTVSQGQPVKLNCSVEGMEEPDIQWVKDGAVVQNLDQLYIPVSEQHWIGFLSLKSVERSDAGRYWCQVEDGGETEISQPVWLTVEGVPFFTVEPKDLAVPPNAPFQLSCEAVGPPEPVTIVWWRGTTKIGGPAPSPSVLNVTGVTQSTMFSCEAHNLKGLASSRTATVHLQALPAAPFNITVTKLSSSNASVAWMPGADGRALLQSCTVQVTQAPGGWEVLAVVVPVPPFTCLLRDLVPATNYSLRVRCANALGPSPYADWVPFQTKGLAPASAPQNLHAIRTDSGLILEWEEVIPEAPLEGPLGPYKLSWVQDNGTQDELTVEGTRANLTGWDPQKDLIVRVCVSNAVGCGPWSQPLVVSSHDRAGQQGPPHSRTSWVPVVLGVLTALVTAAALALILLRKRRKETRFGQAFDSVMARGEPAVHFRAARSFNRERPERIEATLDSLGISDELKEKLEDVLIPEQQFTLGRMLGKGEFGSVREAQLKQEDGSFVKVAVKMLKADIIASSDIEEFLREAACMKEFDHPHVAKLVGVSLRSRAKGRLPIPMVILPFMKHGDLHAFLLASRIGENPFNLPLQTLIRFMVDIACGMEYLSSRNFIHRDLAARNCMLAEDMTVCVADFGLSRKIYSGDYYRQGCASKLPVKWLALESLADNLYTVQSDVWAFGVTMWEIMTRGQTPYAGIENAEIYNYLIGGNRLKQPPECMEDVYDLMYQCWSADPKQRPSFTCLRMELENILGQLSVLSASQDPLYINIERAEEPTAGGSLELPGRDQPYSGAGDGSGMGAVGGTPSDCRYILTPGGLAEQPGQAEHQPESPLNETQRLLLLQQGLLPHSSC

[11] = biological target: T2, Tyrosine-protein kinase receptor TYRO3 (Homo sapiens); conditions: at 1 µM
[12] = biological target: Tyrosine-protein kinase Yes (Homo sapiens) (UniProt P07947); conditions: at 0.1 µM
[13] = biological target: Tyrosine-protein kinase Yes (Homo sapiens) (UniProt P07947); conditions: at 1 µM
[14] = biological target: T3, Tyrosine-protein kinase ZAP-70 (Homo sapiens) (UniProt P43403); conditions: at 0.1 µM
T3 sequence (whole entry): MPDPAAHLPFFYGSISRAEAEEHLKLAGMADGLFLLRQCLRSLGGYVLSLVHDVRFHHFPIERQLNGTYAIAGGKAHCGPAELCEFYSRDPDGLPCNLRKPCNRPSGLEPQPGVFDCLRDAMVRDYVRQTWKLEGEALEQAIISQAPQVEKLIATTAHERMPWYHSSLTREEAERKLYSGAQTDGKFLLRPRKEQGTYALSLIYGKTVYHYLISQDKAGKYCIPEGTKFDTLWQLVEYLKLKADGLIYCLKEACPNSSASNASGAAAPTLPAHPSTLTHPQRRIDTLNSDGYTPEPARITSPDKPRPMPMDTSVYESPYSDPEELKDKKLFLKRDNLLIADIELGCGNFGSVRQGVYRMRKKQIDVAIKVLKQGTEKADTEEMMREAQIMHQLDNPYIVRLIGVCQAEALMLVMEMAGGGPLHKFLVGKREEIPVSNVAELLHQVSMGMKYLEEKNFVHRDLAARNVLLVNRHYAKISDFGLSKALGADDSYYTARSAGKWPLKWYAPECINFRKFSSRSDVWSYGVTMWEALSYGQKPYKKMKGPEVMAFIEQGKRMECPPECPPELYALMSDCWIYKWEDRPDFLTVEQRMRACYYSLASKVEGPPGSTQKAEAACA

[15] = biological target: T3, Tyrosine-protein kinase ZAP-70 (Homo sapiens); conditions: at 1 µM
[16] = biological target: Serine/threonine-protein kinase B-raf (Homo sapiens) (UniProt P15056); conditions: at 0.1 µM
[17] = biological target: Serine/threonine-protein kinase B-raf (Homo sapiens) (UniProt P15056); conditions: at 1 µM
[18] = test system: Serine/threonine-protein kinase B-raf (Homo sapiens), P15056 [V600E]; conditions: at 0.1 µM
[19] = test system: Serine/threonine-protein kinase B-raf (Homo sapiens), P15056 [V600E]; conditions: at 1 µM
[20] = biological target: RAF proto-oncogene serine/threonine-protein kinase (Homo sapiens) (UniProt P04049); conditions: at 0.1 µM;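 further: values are mean CRAF kinase inhibition from profiling of the GSK Published Kinase Inhibitor Set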
Chain of RAF proto-oncogene serine/threonine-protein kinase (Homo sapiens) (P04049 whole entry): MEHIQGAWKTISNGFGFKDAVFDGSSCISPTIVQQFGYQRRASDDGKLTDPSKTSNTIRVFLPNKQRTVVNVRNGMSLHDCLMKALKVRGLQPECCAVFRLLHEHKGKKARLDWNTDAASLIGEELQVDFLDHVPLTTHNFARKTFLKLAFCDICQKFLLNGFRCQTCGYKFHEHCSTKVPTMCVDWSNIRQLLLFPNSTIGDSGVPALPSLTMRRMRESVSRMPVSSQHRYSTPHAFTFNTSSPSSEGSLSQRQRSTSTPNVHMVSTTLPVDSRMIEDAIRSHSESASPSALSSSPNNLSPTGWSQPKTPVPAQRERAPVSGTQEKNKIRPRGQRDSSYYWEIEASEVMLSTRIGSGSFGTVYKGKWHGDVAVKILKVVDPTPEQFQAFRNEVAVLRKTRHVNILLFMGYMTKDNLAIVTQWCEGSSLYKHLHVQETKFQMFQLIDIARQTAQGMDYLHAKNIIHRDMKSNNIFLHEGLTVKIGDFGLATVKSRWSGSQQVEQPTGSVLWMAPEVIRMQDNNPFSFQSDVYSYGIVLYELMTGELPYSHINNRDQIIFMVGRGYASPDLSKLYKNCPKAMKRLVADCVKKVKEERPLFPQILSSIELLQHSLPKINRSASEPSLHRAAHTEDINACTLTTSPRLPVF

Chain of Fibroblast growth factor receptor 4 (Homo sapiens) (P22455 22-802 limits assumed): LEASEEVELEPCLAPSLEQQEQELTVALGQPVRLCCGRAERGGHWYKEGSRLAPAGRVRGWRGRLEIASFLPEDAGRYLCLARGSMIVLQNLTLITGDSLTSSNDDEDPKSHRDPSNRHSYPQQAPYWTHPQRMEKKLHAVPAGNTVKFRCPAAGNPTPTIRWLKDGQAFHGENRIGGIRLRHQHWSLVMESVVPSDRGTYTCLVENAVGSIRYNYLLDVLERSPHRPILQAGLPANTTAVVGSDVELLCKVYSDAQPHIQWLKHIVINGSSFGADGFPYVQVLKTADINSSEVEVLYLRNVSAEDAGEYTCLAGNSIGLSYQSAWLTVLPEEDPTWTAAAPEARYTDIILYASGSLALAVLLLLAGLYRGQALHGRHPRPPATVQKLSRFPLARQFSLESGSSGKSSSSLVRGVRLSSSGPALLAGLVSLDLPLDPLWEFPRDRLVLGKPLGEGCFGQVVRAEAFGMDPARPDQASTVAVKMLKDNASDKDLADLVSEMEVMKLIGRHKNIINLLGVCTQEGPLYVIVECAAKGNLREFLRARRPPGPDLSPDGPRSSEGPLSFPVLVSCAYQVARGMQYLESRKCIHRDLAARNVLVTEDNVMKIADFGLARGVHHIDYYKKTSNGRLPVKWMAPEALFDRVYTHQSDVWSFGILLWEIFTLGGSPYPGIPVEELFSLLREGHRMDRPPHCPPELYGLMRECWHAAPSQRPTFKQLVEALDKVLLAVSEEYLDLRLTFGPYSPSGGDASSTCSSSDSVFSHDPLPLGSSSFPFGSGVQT
Chain of Tyrosine-protein kinase Yes (Homo sapiens) (P07947 2-543 limits assumed): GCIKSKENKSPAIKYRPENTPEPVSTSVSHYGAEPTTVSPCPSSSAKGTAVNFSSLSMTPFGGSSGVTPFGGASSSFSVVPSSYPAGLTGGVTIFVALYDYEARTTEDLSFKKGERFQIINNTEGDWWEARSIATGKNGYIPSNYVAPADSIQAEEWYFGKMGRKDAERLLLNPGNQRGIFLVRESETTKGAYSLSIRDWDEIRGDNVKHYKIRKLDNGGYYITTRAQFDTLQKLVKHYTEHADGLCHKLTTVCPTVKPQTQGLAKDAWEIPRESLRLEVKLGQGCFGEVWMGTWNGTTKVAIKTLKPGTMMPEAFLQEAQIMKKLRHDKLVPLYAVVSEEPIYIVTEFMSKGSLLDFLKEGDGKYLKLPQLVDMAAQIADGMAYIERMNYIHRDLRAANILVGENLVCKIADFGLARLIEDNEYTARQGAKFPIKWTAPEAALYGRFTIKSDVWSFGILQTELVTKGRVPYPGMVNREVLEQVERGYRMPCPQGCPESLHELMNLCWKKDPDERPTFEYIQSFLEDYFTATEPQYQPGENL
Chain of Vascular endothelial growth factor receptor 1 (Homo sapiens) (P17948 whole entry): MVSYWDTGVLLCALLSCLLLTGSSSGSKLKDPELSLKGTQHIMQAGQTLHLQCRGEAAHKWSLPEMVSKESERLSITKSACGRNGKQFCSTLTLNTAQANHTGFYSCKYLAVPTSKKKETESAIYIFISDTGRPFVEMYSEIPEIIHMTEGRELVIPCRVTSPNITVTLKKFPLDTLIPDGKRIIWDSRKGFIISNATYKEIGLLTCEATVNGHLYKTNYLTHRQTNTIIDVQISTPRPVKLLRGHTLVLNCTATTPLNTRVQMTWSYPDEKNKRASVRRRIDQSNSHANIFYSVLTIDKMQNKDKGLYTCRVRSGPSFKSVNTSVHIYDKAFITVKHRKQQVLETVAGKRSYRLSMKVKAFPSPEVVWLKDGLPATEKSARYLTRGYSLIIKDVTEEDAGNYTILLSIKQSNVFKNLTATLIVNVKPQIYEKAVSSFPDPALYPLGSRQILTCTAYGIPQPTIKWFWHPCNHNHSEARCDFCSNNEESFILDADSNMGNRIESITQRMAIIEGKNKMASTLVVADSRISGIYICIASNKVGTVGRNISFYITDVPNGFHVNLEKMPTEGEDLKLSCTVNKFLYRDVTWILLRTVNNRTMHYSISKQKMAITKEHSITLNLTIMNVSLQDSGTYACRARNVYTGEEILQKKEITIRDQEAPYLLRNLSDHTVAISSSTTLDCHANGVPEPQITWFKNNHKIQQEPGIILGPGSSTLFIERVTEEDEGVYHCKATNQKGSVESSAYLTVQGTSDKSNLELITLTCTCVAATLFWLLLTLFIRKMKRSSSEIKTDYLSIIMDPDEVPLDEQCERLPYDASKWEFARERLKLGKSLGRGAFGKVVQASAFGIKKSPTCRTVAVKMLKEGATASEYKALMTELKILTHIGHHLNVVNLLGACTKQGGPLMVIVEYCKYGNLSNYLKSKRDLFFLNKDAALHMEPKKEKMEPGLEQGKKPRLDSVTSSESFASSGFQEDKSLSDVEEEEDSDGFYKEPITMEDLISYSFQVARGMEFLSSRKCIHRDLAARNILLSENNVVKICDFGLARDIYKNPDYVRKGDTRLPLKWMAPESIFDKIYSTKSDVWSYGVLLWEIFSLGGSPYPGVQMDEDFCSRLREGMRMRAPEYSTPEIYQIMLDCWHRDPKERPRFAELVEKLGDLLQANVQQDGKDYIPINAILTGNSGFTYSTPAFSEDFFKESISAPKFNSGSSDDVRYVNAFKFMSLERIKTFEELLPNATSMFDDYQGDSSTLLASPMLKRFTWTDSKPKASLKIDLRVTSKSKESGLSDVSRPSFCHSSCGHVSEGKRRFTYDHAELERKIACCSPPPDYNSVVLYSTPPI
Chain of Serine/threonine-protein kinase B-raf (Homo sapiens) (P15056 whole entry): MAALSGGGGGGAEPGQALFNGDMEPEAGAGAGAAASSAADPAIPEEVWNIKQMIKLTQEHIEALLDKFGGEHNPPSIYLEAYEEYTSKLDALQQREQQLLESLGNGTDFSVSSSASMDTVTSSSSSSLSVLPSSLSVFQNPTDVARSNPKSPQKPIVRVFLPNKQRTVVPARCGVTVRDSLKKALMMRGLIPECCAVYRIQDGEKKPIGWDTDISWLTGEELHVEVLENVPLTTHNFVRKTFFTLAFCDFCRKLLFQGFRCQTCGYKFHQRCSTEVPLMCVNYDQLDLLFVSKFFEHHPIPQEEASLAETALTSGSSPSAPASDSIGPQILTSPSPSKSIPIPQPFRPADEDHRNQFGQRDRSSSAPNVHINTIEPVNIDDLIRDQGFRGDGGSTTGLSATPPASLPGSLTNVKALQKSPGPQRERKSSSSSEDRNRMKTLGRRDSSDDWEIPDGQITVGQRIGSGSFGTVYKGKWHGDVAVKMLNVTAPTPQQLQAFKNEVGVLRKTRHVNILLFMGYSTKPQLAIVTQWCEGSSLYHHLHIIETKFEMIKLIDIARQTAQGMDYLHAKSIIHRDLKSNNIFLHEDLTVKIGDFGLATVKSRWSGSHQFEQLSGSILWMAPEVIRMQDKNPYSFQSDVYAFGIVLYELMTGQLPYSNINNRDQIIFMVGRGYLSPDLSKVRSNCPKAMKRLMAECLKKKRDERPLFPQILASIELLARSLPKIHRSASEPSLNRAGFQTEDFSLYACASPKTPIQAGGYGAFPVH
Chain of Serine/threonine-protein kinase B-raf (Homo sapiens), P15056 [V600E] (P15056 whole entry V600E): as the sequence (P15056 whole entry) above, with V600E counted along it
Chain of Tyrosine-protein kinase Fgr (Homo sapiens) (P09769 2-529 limits assumed): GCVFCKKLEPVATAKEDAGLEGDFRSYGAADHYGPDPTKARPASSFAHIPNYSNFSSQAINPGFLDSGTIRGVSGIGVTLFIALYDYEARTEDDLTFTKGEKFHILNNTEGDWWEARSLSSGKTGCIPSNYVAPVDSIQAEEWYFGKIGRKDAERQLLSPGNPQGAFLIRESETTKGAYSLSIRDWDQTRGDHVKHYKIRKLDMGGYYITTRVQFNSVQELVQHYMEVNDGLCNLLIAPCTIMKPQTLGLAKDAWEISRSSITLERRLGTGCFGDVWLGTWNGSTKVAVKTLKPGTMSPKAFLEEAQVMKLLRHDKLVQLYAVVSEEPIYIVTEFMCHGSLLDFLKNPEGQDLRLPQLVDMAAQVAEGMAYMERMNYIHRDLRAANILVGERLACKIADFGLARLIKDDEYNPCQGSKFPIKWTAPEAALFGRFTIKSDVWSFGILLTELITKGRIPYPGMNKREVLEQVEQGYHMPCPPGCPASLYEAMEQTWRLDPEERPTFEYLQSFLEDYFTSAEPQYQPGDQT

SMILES | inhibition [1] [%] | inhibition [2] [%] | inhibition [3] [%] | inhibition [4] [%] | inhibition [5] [%] | inhibition [6] [%] | inhibition [7] [%] | inhibition [8] [%] | inhibition [9] [%] | inhibition [10] [%] | inhibition [11] [%] | inhibition [12] [%] | inhibition [13] [%] | inhibition [14] [%] | inhibition [15] [%] | inhibition [16] [%] | inhibition [17] [%] | inhibition [18] [%] | inhibition [19] [%] | inhibition [20] [%]
CCN1CCC(C(=O)Nc2n[nH]c3nnc(-c4cccc(F)c4F)cc23)CC1 | 1.49 | 1.72 | 3.35 | 0.76 | 1.26 | 1.71 | 6.05 | -1.16 | -3.82 | -1.35 | 1.67 | 2.36 | -0.1 | -1.24 | 2.19 | -0.36 | 0.01 | 1.12 | 1.24 | -4.36
CCS(=O)(=O)c1ccc(OC)c(Nc2ncc(-c3cccc(C(C)=O)c3)o2)c1 | 3.95 | 13.2 | 44.4 | 3.88 | 17.2 | 19.1 | 69.8 | 55.7 | -1.19 | 5.67 | 24.1 | 18.6 | 65.9 | 2.04 | 1.3 | 3.62 | 6.17 | 3.41 | 5.84 | 5.57
O=C(Nc1n[nH]c2nnc(-c3cccnc3)cc12)C1CC1 | -0.33 | 2.57 | 2.95 | 0.7 | 0.07 | -0.64 | 1.54 | 0.49 | 2.04 | -0.64 | 1.65 | 1.69 | 7.01 | -1.5 | 2.36 | 0.25 | 2.61 | 1.02 | 3.66 | -2.58
CN(C)CCNC(=O)Nc1ccc(N(C)c2ccnc(Nc3ccc(CS(C)(=O)=O)cc3)n2)cc1 | 2.84 | 1.07 | 9.57 | 4.18 | 8.87 | 16 | 58.6 | -5.17 | -3.31 | 2.66 | 5.87 | 0.55 | 2.71 | 1.7 | 1.48 | 4.53 | 5.12 | 5.5 | 6.71 | -0.51
Fc1ccc(Nc2nccc(-c3c(-c4ccc(C(F)(F)F)cc4)nn4ncccc34)n2)cc1F | 3.24 | -0.18 | 4.23 | 1.95 | 4.12 | 1.11 | 4.52 | 0.57 | -3.25 | 3.71 | 1.88 | -0.6 | 1.12 | 2.29 | 2.38 | 3.42 | 6.75 | 3.45 | 6.03 | 4.84
CC1(C)CC(n2cnc(-c3ccc(F)cc3)c2-c2ccnc(N)n2)CC(C)(C)N1 | 2.01 | 0.26 | 3.54 | 1.16 | 1.59 | 0.9 | -0.24 | 2.51 | 0.03 | 0.59 | 5.65 | 0.2 | 7.25 | 0.52 | 2.37 | 1.97 | 1.13 | 1.52 | 0.8 | 6.47
c1cnn2ncc(-c3ccnc(NCCCN4CCOCC4)n3)c2c1 | 2.53 | 2.2 | 0.54 | 1.65 | 0.94 | 0.76 | 1.48 | 0.21 | -3.09 | 3.23 | 2.64 | 2.68 | 0.1 | 2.13 | 2.9 | 5.35 | 7.07 | 5.41 | 5.03 | 2.81
Cc1ccc(-c2cc3c(NC(=O)C4CC4)ncnc3o2)cc1 | 1.04 | 2.06 | 13.3 | 2.75 | 3.26 | 2.89 | 3.69 | 0.76 | -1.62 | 9.35 | 47.8 | 6 | 23.7 | 1.07 | 3.18 | 4.57 | 4.6 | 4.47 | 4.89 | -0.84
CS(=O)(=O)Nc1ccc(-c2cc(-c3ccccc3)cc(C(N)=O)c2N)cc1 | 1.17 | -1.31 | 1.01 | 1.22 | 1.42 | 6 | 4.94 | -2.16 | -2.96 | 0.01 | 0.42 | 0.79 | 4.67 | -2.43 | -3.4 | 2.34 | 3.97 | 2.93 | 3.58 | -0.86
